# Results from PubChem BioAssay AID686978 (National Center for Advancing Translational Sciences (NCATS), 2013).
# The whole screen tested about 420,000 compounds, of which about 64,000 (15%) were called active. Inconclusive results (about 27%) are left out. Only a sample is shown. A number with no mark means an inactive call. Calls come from the whole dose curve; as a rule, active = well fitted inhibition curve with a large enough effect; inconclusive = small, poorly fitted or top-dose-only effect; inactive = flat fitted curve, though single readings scatter.
# Assay: qHTS for Inhibitors of human tyrosyl-DNA phosphodiesterase 1 (TDP1): qHTS in cells in absence of CPT; note: nearly all actives have a fitted effect of over 55% in size
# Details: DT40 Tdp1-/- hTDP1 cells, no CPT, ATP luminescence, 48 h; activity change, negative = growth inhibition: at 46.2 µM (top of the series)
# Summary of the method: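 Cells were dispensed at 400 per well, compounds added by pin tool, plates incubated ≥48 hr at 37 °C, then CellTiter-Glo added for 30 min at room temperature before luminescence reading. Line: DT40 Tdp1-/- complemented with hTDP1; camptothecin omitted.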
# % is set by controls: 0 for no effect and ±100 for the full control effect; potency is the fitted concentration of half-maximal effect.
SMILES,Potency,"activity change, negative = growth inhibition [%]"
Cn1c(SCC(=O)Nc2cccc(O)c2)nnc1-c1ccc(S(=O)(=O)N2CCOCC2)cc1,–,-22.6
CCc1ccnc(NS(=O)(=O)c2ccc3c(c2)OCCO3)c1,inactive,–
COc1ccc(NC(=O)CCCN2C(=O)C(c3ccccc3)Oc3cccnc32)cc1 (configuration not stated),inactive,–
Cc1ccc2cc(CN(c3ccc(C)c(C)c3)S(C)(=O)=O)c(=O)[nH]c2c1,–,-26.3
CCCS(=O)(=O)NC(=O)C1(C)CCCN(C(=O)c2ccnc(Cl)c2)C1 (configuration not stated),–,-6.61
Cc1cc(C)cc(NC(=O)COC(=O)c2cc(C)oc2C)c1,–,4.9
O=C(NNC(=S)NCCCN1CCOCC1)c1ccncc1,–,3.65
COc1cc(OC)c(NS(=O)(=O)c2cn(C)cn2)cc1Cl,–,8.31
O=C(NC1CCN(Cc2ccccc2)CC1)c1cc(Br)c(Br)[nH]1,16.4 µM (active),–
O=C(NCc1ccccc1Cl)C(=O)NCC1CCCN1S(=O)(=O)c1cccs1 (configuration not stated),–,-22.4
COc1ccc(CCNC(=O)CN(c2ccccc2)S(C)(=O)=O)cc1,–,-14.2
CC(=O)c1ccc[n+](C(C)CCC(C)[n+]2cccc(C(C)=O)c2)c1 (configuration not stated),–,-1.47
CC12CCC(C(=O)N(CCC#N)CCC#N)(CC1=O)C2(C)C (configuration not stated),–,-4.04
CCOC(=O)c1c(NC(=O)/C=C/c2ccc(OC)cc2)sc2c1CCC(C)C2 (configuration not stated),–,-5.43
CN(C)C(CNC(=O)c1ccc(S(=O)(=O)NCc2ccco2)cc1)c1ccccc1 (configuration not stated),–,-3.83
Cc1ccc(S(=O)(=O)NN=C2CC(C)(C)CC(=O)C2(C)C)cc1,–,-14.2
CNS(=O)(=O)c1ccc(NC(=O)Nc2ccc3c(c2)OCO3)cc1,inactive,–
COCCCn1c(SCc2cccc(OC)c2)nc2cc(OC)c(OC)cc2c1=N,16.4 µM (active),–
Cc1cccc(-n2ncc(C(=O)N3CCN(c4ccc(Cl)cc4)CC3)c2C2CCN(C(=O)OC(C)(C)C)CC2)c1,9.2 µM (active),–
Cc1ccc(C(=O)Nc2ccc(OCc3cc(=O)n4c5c(sc4n3)CCCC5)cc2)cc1,–,-9.99
COc1ccc(N2CCN(C(=O)c3c(C)oc4nc(C)nc(N5CCCC5)c34)CC2)cc1,–,-22.7
Cn1c(-c2ccc(F)cc2)cnc1SCC(=O)NNC(=O)Cc1ccccc1,–,-20.8
CCc1ccccc1N1C(=O)CN(S(=O)(=O)CC)CC1(C)C(=O)NC1CCCCC1 (configuration not stated),–,-10.3

SMILES,Potency,"activity change, negative = growth inhibition [%]"
O=C(COC(=O)Cc1ccc([N+](=O)[O-])cc1)NC1CCCCCC1,–,21.9
CCNC(=S)NNC(=O)C1CCN(Cc2ccccc2)CC1,–,-8.75
CN(CC(=O)NCc1ccncc1)S(=O)(=O)c1ccc(Br)cc1,–,-7.58
COC(=O)c1ccc(COC(=O)c2cnccn2)cc1,–,-6.17
CS(=O)(=O)Nc1ccccc1C(=O)OCC(=O)NC1CC1,–,18.2
CC1CCCCN1CC(=O)N1CCCc2c1c(=O)oc1ccc(OCc3ccccc3)cc21 (configuration not stated),4.61 µM (active),–
Cc1ccsc1C(=O)NNC(=O)COc1ccc(Br)cc1,–,-8.53
O=C1c2ccccc2C(=O)N1c1ccccc1S(=O)C(F)(F)F (configuration not stated),–,5.16
CC1(C)Cc2c(sc3nc(SCC(=O)NCc4ccccc4)n(-c4ccccc4)c(=O)c23)CS1,–,-5.28
CC1O[C@H](OC2C(COC3OC(CO)C(O)[C@H](O)C3O)OC(OC3CC[C@]4(C)C(CC[C@@]5(C)[C@@H]4C=C[C@]46OC[C@@]7(CCC(C)(C)C[C@H]74)C(O)C[C@@]56C)C3(C)C)C(O)C2O)C(O)C(O)C1O (some centres not stated),–,7.51
CN(c1ccccc1)S(=O)(=O)c1cccc(NC(=O)Cc2ccc(Cl)cc2)c1,23.1 µM (active),–
CCC(=O)NC(NCC1CCCO1)C(Cl)(Cl)Cl (configuration not stated),–,-1.9
CCOC(=O)c1c(NC(=O)CSc2nccc(=O)[nH]2)sc(C)c1C,–,-3.03
Cc1cccc(NS(=O)(=O)c2ccc(C)c(C(N)=O)c2)c1,9.2 µM (active),–
COc1ccc(-c2cc(C(=O)NC(C(=O)O)C(C)C)c(C)o2)cc1OC (configuration not stated),inactive,–
CCCc1cc(C(=O)Nc2ccc(C(=O)OC)cc2)cs1,–,6.02
COCC(C)NC(=O)COc1nncc2ccccc12 (configuration not stated),–,-1.48
CN(CCc1ccccc1)C(=O)c1cccc(NC(=O)Cc2cccc(NC(=O)C3CCCN(C(=O)CCc4ccccc4)C3)c2)c1 (configuration not stated),13 µM (active),–
Cc1ccccc1C1CC(c2cccs2)=NN1S(C)(=O)=O (configuration not stated),inactive,–
Cc1ccc(NC(=O)N2CCC(O)(c3cccnc3)CC2)cc1,–,4.31
Cc1cccc(CC2(O)C(=O)Nc3ccccc32)n1 (configuration not stated),–,-14.3
CCOCC(=O)NCc1ccc2c(c1)cc(C)n2C,–,-13.3
C=CCNC(=S)N/N=C/c1ccc(C)s1,7.31 µM (active),–

SMILES,Potency,"activity change, negative = growth inhibition [%]"
CCC(=O)N(CCc1ccccc1)Cc1cc2cc(C)ccc2[nH]c1=O,–,-19.6
CCN(CC)CCNC(=O)CN1N=C(c2ccc(OC)cc2)CCC1=O,–,-5.02
CC(C)=C1SC(N2CCN(c3cccc(C)c3)CC2)=NC1=O,20.6 µM (active),–
CCc1c(C)nc(N)n2c(SCC(=O)NC3CCCCC3)nnc12,–,-6.99
Cc1ccc(C(=O)N/C(=C/C=C/c2ccccc2)C(=O)NCc2ccco2)cc1,–,-28.7
C/C=C/C=C/C(=O)OCC(=O)Nc1ccc(Cl)cc1,–,-27.7
Cn1cc(C(=O)NCc2ccccc2F)cn1,–,-12.8
Cc1c(C(=O)NCc2ccccc2Br)oc2ccc3c(c12)C(=O)CC(C)(C)O3,16.4 µM (active),–
COCOc1cccc(CN2CCC(C)(Oc3ccc(SC)cc3)C2)c1 (configuration not stated),10.3 µM (active),–
COC(=O)Cn1c(O)c(N=NC(=O)OC)c2ccccc21,–,-1.25
CCCCCCNCCn1cnc2c(N)ncnc21,–,5.52
O=c1ccn([C@@H]2O[C@H](COP(=O)(O)OP(=O)(O)OP(=O)(O)O)[C@@H](O)[C@H]2O)c(=O)[nH]1,–,-7.87
CCOC(=O)N1CCN(Cc2nc(N)nc(Nc3ccc(C)cc3)n2)CC1,–,2.14
CCc1noc(C)c1C(=O)NNC(=O)c1ccc(F)cc1,–,1.49
CC1(C)CC(N(Cc2ccccc2)C(=O)Cc2ccccc2)CCO1 (configuration not stated),–,-15.1
Cc1ccc2c(c1)C1CN(C)CCC1N2C(=S)Nc1ccc(Cl)cc1Cl (configuration not stated),–,0.632
COc1ccccc1C1/C(=C(/O)c2ccc(OC(C)C)cc2)C(=O)C(=O)N1c1cc(C)on1 (configuration not stated),–,-14.2
Cc1ccccc1CN1CCC(CNC(=O)c2cc3ccc4cccnc4c3[nH]2)CC1,23.1 µM (active),–
CCc1nnc(NC(=O)CSc2nnc(COc3ccc(C#N)cc3)n2-c2ccccc2)s1,–,-9.91
O=C(NCCc1cccc(F)c1)C1CCCN(c2nc3ccccc3s2)C1 (configuration not stated),23.1 µM (active),–
N#Cc1ccc(C2=CC(=O)C[C@H](c3ccc(Cl)cc3)C2)cc1,14.6 µM (active),–
